Hit rate of the full screen: of about 190,000 compounds, about 930 (0.49%) were called active. The list shows a part of the results. Potency and affinity values are given separately. A number with no mark means an inactive call.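 Rule for the calls: active = z-score of insulin promoter reporter brightness in nuclei below -3 at 5 µM, with at least 500 cells counted; inconclusive = wells with under 500 cells, flagged as toxic or sparse; inactive = the rest.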
Experiment: decrease of insulin promoter-GFP reporter – imaging, high-content screening, mouse beta cells (AID 1628)
Conditions: MIN6 insulin promoter GFP reporter, at 5 µM, hits give low values

Compound	z-score
COc1ccc(C2C3=C(CCCC3=O)Nc3ccc4ncccc4c32)cc1OC (centres undefined)	2.27
Cc1nn(-c2ccccc2)c(N2CCCC2)c1/C=N/n1cnc2scc(-c3ccccc3)c2c1=O	-3.26 (active)
CC(C)c1nc2oc3c(N4CCN(C)CC4)ncnc3c2c2c1CCC2	-3.12 (active)
CCCCN(C)C(=S)Nc1ccsc1C(=O)OC	2.3
O=C(c1ccccn1)N1CCN(S(=O)(=O)c2ccc3ccccc3c2)CC1	3.58
O=C(CSc1nnc(-c2cccs2)o1)N1CCOCC1	-4.31 (active)
COc1ccccc1NC(=O)Cn1cc(C(=O)c2ccco2)c2ccccc21	-4.69 (active)
COc1ccc(C(=O)Nc2cccnc2)cc1OC	2.67
CC(=O)c1c(C)[nH]c(-c2ccccc2)nc1=S	5.61
CCOc1ccc2[nH]c(=O)c(CN(CCc3ccccc3)C(=O)N3CCOCC3)cc2c1	5.49
CC1CC(C)(C)Nc2ccc(N=O)cc21 (centres undefined)	4.12
c1ccc2c3c([nH]c2c1)C1(CCCCC1)NCC3	-0.6
CN1/C(=C\C=C(/C#N)C(=O)Nc2ccc(Cl)cc2)C(C)(C)c2ccccc21	8.8
Cc1ccc(S(=O)(=O)Nc2ccc(=O)n(Cc3ccc(Cl)c(Cl)c3)c2)cc1	3.26
COc1cccc(/C=N/n2c(=O)[nH]c3ccccc32)c1OC	-4.61 (active)
Nc1cccc2c1C(=O)N(C(=O)c1cccc(S(=O)(=O)N3CCCC3)c1)C2=O	3.15
CCCN1C(=O)/C(=C\C=C2\N(CC)c3ccccc3C2(C)C)SC1=S	17.2
CCN(CCNC(=O)C1CCCN(S(=O)(=O)CC)C1)c1ccccc1 (centres undefined)	3.08
Cc1nn(C)c(C)c1CNC(=O)c1nn2c(c1Cl)NC(c1cccs1)CC2C(F)(F)F (centres undefined)	-4.07 (active)
O=C1N/C(=N/Nc2ccccc2)S/C1=C\c1ccccc1	3.19
Cc1c2ccccc2nc2c(F)c(NC(C)C)c(F)c(F)c12	9.6
Cc1c(-c2ccc(O)cc2)nc2nc(-c3ccccc3)c(-c3ccccc3)nn12	17.8
O=C(CSc1ccc(-c2ccccc2)nn1)NCC1CCCO1 (centres undefined)	3.02
COc1ccc(CCNC(=O)c2cnc3scc(C)n3c2=O)cc1OC	0.78
Clc1ccc(C[n+]2cc(-c3ccccc3)n3c2CCCCC3)c(Cl)c1	-5.27 (active)
CCOc1ccccc1N1CC(O)=C(c2nc3ccccc3s2)C1=N	-3.91 (active)
CC(C)(C)NS(=O)(=O)c1ccc(CCC(=O)NCc2ccc3c(c2)OCO3)cc1	0.89
N#CC1=C(N)C(C#N)(C#N)[C@H](c2ccoc2)[C@H]2CN(Cc3ccccc3)CC=C12	5.86
CN1CC=C2C(C#N)=C(N)C(C#N)(C#N)[C@H](c3ccoc3)[C@H]2C1	12.4

Source: PubChem BioAssay AID1628 (Sanford-Burnham Center for Chemical Genomics, 2009)
